Bcl-xL primary: Bcl-xL (human) inhibition; GST-Bcl-xL / FITC-Bim BH3 peptide fluorescence polarization; inhibition, % at 10.9 µM; hit rate 0.7% among 320,000;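 active = inhibition above the mean of all tested compounds plus 3 SD, cutoff set per campaign, cut at about 30% in these data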;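 also: 0% = DMSO wells and 100% = unlabeled Bim-BH3 peptide competitor; inhibitors lower millipolarization by displacing the labeled peptide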
MEX-5 binding: C. elegans MEX-5 TCR-2 RNA binding activity; hit rate 0.38% among 300,000; MEX-5/FITC-TCR2 RNA binding, fluorescence polarization; active compounds read low; Q9XUB2; activity score (negative = inhibition of binding), % at 10 µM;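 active = inhibition past about -25% in most replicates, and total fluorescence under double the plate's negative control median, limit read from the data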;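 also: 0% = DMSO and -100% = 5 µM competing unlabeled TCR2 RNA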
EBV gp42 block: inhibitors of Epstein-Barr virus glycoprotein 42. Q1HVG2. Fluorescence polarization binding assay, mP read-out. inhibition, % (tested at 21.74 µM). hit rate 0.42% among 220,000; in the data active = inhibition above about 50%
GLD-1 RNA inh: GLD-1-TGE RNA interaction inhibition (C. elegans) | inhibition, % at 5.96 µM | hit rate 0.44% among 320,000 | purified GLD-1 + fluorescein TGE RNA, fluorescence polarization;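 active = percent inhibition above a per-plate cutoff, the plate mean of test compounds plus 3 SD, cut at about 30% in these data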;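 also: 0% = DMSO wells with GLD-1 and probe and 100% = wells lacking GLD-1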
Target sequence (Q17339 whole entry, looked up): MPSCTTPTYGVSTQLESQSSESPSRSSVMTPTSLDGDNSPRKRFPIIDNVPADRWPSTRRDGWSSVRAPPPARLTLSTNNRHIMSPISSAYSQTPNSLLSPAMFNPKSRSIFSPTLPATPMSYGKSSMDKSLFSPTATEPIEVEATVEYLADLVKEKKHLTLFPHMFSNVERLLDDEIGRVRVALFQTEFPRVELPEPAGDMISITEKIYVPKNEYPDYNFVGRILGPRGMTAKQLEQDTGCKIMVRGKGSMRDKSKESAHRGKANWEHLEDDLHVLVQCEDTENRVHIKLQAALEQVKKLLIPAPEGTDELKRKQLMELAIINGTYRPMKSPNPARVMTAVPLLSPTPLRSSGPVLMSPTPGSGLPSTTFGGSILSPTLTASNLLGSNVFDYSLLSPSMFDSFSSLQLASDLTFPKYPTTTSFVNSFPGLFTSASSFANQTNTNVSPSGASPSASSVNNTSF
MCL1 BIM primary: MCL1-BIM-BH3 interaction inhibition (human); AID 2057; hit rate 0.68% among 320,000; inhibition, % at 10.9 µM; GST-MCL1 / FITC-Bim-BH3 fluorescence polarization;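 active = inhibition above the mean inhibition of all tested compounds plus 3 SD, set per campaign, cut at about 40% in these data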;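 also: 0% = DMSO wells and 100% = unlabeled Bim-BH3 peptide control; higher means more loss of mP so more displacement of Bim peptide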
E coli Lon inh: E. coli protease La inhibition; P0A9M0; purified E. coli Lon protease, fluorescence polarization; inhibition, % at 7.94 µM; hit rate 0.42% among 360,000; AID 602123; in the data active = inhibition above about 13%, passing the limit was not always enough;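 also: 0% = enzyme with probe and DMSO and 100% = no enzyme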
* hit, by the source's call; ? = inconclusive; . = no result given. This is a sample that favours compounds with a hit; in the whole collection about 1.5% have one here.

SMILES	Bcl-xL primary	MEX-5 binding	EBV gp42 block	GLD-1 RNA inh	MCL1 BIM primary	E coli Lon inh
C/C(=C\COc1ccc2ccc(=O)oc2c1)CC[C@@H](O)C(C)(C)O	160*	.	.	5	9	0
C/C(=N/Nc1ccc(C(=O)O)cc1)c1ccc(O)c(O)c1O	15	-41*	-7	-2	-3	15
CC(=O)Nc1sc(NC(=O)c2ccc(C)cc2)nc1-c1cccs1	2	0	-3	-9	5	-3
Cc1cnc(CNC(=O)CC2C(=O)NCCN2Cc2ccccc2C(F)(F)F)cn1 (stereo not drawn)	35*	-15	.	27	37	14
COc1cccc(C(=O)NCCCNC(=O)c2cccc(OC)c2)c1	-5	2	.	-3	-4	-6
Cc1ccccc1C1C(C#N)=C2NC(=O)c3c(sc4c3CCCCC4)N2C2=C1C(=O)CC(C)(C)C2 (stereo not drawn)	30	?	-15	101*	34	.
C=CCN1C(=O)/C(=C2/Sc3ccccc3N2CC)SC1=S	11	-30*	.	-3	4	0
Oc1ccc2cccnc2c1	40*	-14	38	25	45*	5
CCCCCn1nc(-c2ccccc2)c2nc3ccccc3nc21	30	?	161*	-5	22	-8
O=C1SC(SCc2ccccc2Cl)=N/C1=C\c1ccc(C(=O)O)cc1	8	-41*	-2	-2	14	-1
CCOC(=O)C1=C(O)/C(=C\c2cc(C)n(-c3ccc(F)cc3)c2C)N=C1C	29	0	24	20	25	-2
Nc1nn2c(-c3ccccc3)cc(=O)[nH]c2c1N=Nc1ccc(Br)cc1	.	.	60*	.	.	-8
O=C(NCc1ccccc1)c1cccc(COc2ccc3c(c2)CCC3)c1	1	0	-5	3	7	3
O=[N+]([O-])c1ccc(-c2ccc(C=Nc3cccc4ccccc34)o2)cc1	-3	1	-16	25	-9	-2
CN1CCc2nc(SCC(=O)Nc3cccc(F)c3)c(C#N)c(-c3cccs3)c2C1	39*	1	27	17	33	-29
CC(C)CCCN1C(N(C)C)=NC[C@@H]1Cc1ccccc1	7	.	.	-2	11	-6
c1cc(-c2ccsc2)n2ccnc2c1	.	.	.	.	.	4
CCOC(=O)C1=C(C)OC(N)=C(C#N)C1c1ccccc1 (stereo not drawn)	8	1	-11	0	6	2
CCN(CC)c1ccc(C=C2C(=O)OC(c3ccccc3)OC2=O)cc1 (stereo not drawn)	-6	2	91*	-4	-18	-4
CCOC(=O)C1=CCN(S(C)(=O)=O)C1c1ccc(C)cc1 (stereo not drawn)	.	.	.	.	.	1
CCOC(=O)C1=C(COC(=O)c2ccc(Cl)nc2)NC(=O)NC1C (stereo not drawn)	.	.	.	.	.	7
CCOC(=O)c1oc2cc(OCC(=O)OC)ccc2c(=O)c1-c1ccc(OC)c(OC)c1	2	0	51*	4	2	-7
O=c1[nH]n(-c2ncnc3c2cnn3-c2ccccc2)c(=O)c2ccccc12	8	-39*	-8	6	9	3
CCOC(=O)c1ccc(-c2ccc(C=O)o2)cc1	4	-27*	-11	1	3	-11
CCN(CC)CCCNc1nc(SC)nc2sc3c(c12)CCN(C)C3	71*	0	.	-28	7	.
SMILES	Bcl-xL primary	MEX-5 binding	EBV gp42 block	GLD-1 RNA inh	MCL1 BIM primary	E coli Lon inh
COc1nc(N/N=C/c2ccc(-c3cccc([N+](=O)[O-])c3)o2)nc(N2CCOCC2)n1	.	-1	92*	.	.	.
CCOc1ccccc1/C=N/NC(=O)c1cc(C(C)C)[nH]n1	-2	0	.	-1	-4	-7
Cc1ccc(C(C)NC(=O)Cc2cccs2)c(C)c1 (stereo not drawn)	0	0	.	3	1	-4
C=CCOc1cccc(C2C(C(=O)c3cccs3)=C(O)C(=O)N2Cc2cccnc2)c1 (stereo not drawn)	9	0	10	2	2	2
COc1cccc(-c2cc(C(=O)NCC3CCCO3)on2)c1 (stereo not drawn)	4	-5	.	1	7	-3
Cc1[nH]c2ccc3ncccc3c2c1C	5	0	1	0	1	-9
CCOc1ccc(N2C(=O)CC(N(CCc3ccc(OC)c(OC)c3)C(=O)/C=C/C(=O)O)C2=O)cc1 (stereo not drawn)	2	1	-21	-1	-5	4
Cn1c(=O)c2[nH]c(N/N=C(/C#N)C(N)=O)nc2n(C)c1=O	0	-27*	-5	-1	4	.
Cc1cccn2c(=O)c3cc(C(N)=S)c(=N)n(CCCOC(C)C)c3nc12	34*	-8	-7	-2	35	-22
COc1ccccc1NC(=O)Cn1cnc2c(oc3ccccc32)c1=O	4	0	-22	3	2	-5
O=c1cc2oc3cc(O)c(O)cc3c(-c3ccccc3O)c-2cc1O	.	.	150*	.	.	92*
C[C@H](NC(=O)c1ccco1)C(=O)Nc1ccc(C#N)cc1	-4	2	.	3	-1	-7
OC(c1ccc(F)c(F)c1)c1ncc(-c2ccccc2F)[nH]1 (stereo not drawn)	.	.	.	.	.	4
CC1(C)CC(=O)C2=C(C1)N(c1cccc(O)c1)C1=C(C2)C(=O)CC(C)(C)C1	81*	-8	32	40*	74*	1
CN1C(=O)/C(=C/c2cn(CC(=O)N3CCCCC3)c3ccccc23)c2ccccc21	-2	-27*	-12	6	-10	.
COCCn1c(=N)c(S(=O)(=O)c2ccc(Br)cc2)cc2c(=O)n3ccccc3nc21	12	-45*	.	1	7	-9
CCOc1ccccc1OCCC(=O)OCC(=O)Nc1c(C)cc(C)cc1C	-12	-1	.	0	-22	-7
COc1cccc(CN(C)C(=O)c2ccc3nccnc3c2)c1	41*	1	29	10	48*	-15
COc1ccc(-c2csc(NC(=O)CSc3nc(C)nc4sc(C(=O)O)c(C)c34)n2)cc1	15	0	65*	-5	8	0
Cc1cc(C)n(CC(=O)NNC(=O)c2ccc(S(C)(=O)=O)cc2)n1	.	.	.	-5	.	10
COC(=O)c1ccc(N)cc1O	6	0	6	1	5	-6
O=C(C[n+]1cccc2ccccc21)c1ccc(Br)cc1	2	5	.	-5	-1	-11
O=C(NCC(c1ccco1)N1CCCC1)c1cc2ccccc2s1 (stereo not drawn)	1	.	.	-2	2	-8
N#Cc1sc2nc(-c3cccs3)cc(-c3ccc(Cl)cc3)c2c1N	2	4	-32	8	8	0
